In PubChem BioAssay AID770 (SRMLSC, 2007):
Fewer than 10 of roughly 3,300 compounds were called active.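 The calls were made as follows: active = growth inhibition above 90% in viable cell count at a single dose; inactive = growth inhibition below 90%.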 A selection follows.

Experiment: HT29 colon tumor cell growth inhibition, primary screen, imaging, high content imaging, 24 h, CellTiter-Glo (AID 770);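 as to condensed nuclei: share of cells whose nuclear area falls below control median minus 1.5 SD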
Details: HT29 cell number by imaging, at 10 µM, stronger effect = higher value; for condensed nuclei: measured here: percent cells with condensed nuclei
[1] = measured here: ATP CellTiter-Glo viability

SMILES | growth inhibition | growth inhibition [1] [%] | condensed nuclei [%]
Cn1ncc2nc[nH]c(=O)c21 | 27.4% (inactive) | 0.04 | 2.08
Nc1nnnn1CC(=O)OCc1cccc(Br)c1 | -17.1% (inactive) | -5.1 | 1.92
Cn1c(=O)c2c(nc(Br)n2CCSc2ncccn2)n(C)c1=O | 17.9% (inactive) | 6.9 | 1.48
COC(=O)COn1c(SCC(=O)OC)nc2ccccc2c1=O | 39.9% (inactive) | -6.12 | 2.06
CCn1c(-c2ccco2)n[nH]c1=S | 2.65% (inactive) | -3.63 | 3.02
COc1cccc2c1C(=O)c1c(O)c3c(c(O)c1C2=O)C[C@@](O)(C(=O)CO)C[C@@H]3O[C@H]1C[C@H](N)[C@H](O)[C@H](C)O1 | 84.2% (inactive) | 0 | 0
CN1CCN(CCCN2c3ccccc3Sc3ccc(Cl)cc32)CC1 | -25.4% (inactive) | -28.5 | 2.59
Cc1ccc(S(=O)(=O)NC(=O)Nc2ncc3c(n2)CC(c2ccco2)CC3=O)cc1 (stereo not given) | -27% (inactive) | 0.34 | 2.73
Cc1cc(C)n(-c2ncnc3sc(C)c(C)c23)n1 | -10.3% (inactive) | 2.85 | 1.35
COc1cccc(NC(=O)c2cc(C(=O)Nc3cccc(OC)c3)n(C)n2)c1 | -5.68% (inactive) | 22.7 | 6.71
CN(CCOC(=O)c1cccc(Br)c1)C(C)(C)C | 6.82% (inactive) | 3.02 | 2.48
O=C1CC(C(=O)O)c2ccccc2N1 (stereo not given) | 10.3% (inactive) | 0.11 | 2.67
N#CCSc1nc2c(cc1C#N)CCCCCC2 | 27.6% (inactive) | 16.5 | 3.85
Cc1ccc2[nH]c3c(N4CCCCCC4)ncnc3c2c1 | 74.2% (inactive) | 38.6 | 5.98
Cc1ccc(-c2nnc(OCCN3CCOCC3)c3ccccc23)cc1 | 30.1% (inactive) | 10.1 | 3.64
CCN(CC)c1ccc2cc(-c3nnc(-c4ccncc4)o3)c(=O)oc2c1 | 100% (active) | -9.78 | 2.72
Cc1ccc(N2CN=c3s/c(=C\c4cccnc4)c(=O)n3C2)cc1 | 8.42% (inactive) | 6.47 | 1.92
CCc1nc2sc3c(c2c(=O)o1)CCCC3 | -25.2% (inactive) | -2.13 | 2.35
CCOC(=O)NC(Nc1cc(C)on1)(C(F)(F)F)C(F)(F)F | -33.3% (inactive) | -14.8 | 4.42
COc1ccc2c(c1OC)C(=O)N1c3ccccc3SC21 (stereo not given) | -18.9% (inactive) | -15.6 | 2.15
